Laboratory results from PubChem BioAssay (Tox21).
Records with an inconclusive call do not appear. Unmarked numbers belong to inactive results. Active and inactive are the calls of the source. The call rests on the fitted dose curve; in most records, active means well fitted cell-killing curve with a large enough effect in the repeat runs; inconclusive means weak or mixed curves, or effect the other way; inactive means flat fitted curve, though single readings scatter.

assay: cAMP Responsive Elements (CRE) small molecule antagonists, cell-based qHTS assay: qHTS cell viability counter screen (AID 2060913); conditions: CRE-bla HEK293T viability, CellTiter-Glo luminescence, 5 h; series mostly up to 92.4 µM; viability change, negative = cytotoxic: at the top concentration; further: nearly all actives have a fitted effect of over 40% in size
Summary of the method: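 Cytotoxicity counter screen multiplexed with the CRE-bla antagonist read: HEK293T cells in DMEM with dialyzed FBS and 25 mM HEPES were treated 3 hrs under 0.25 uM final NKH477, then viability measured by CellTiter-Glo luminescence.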
On the % scale 0 is the no-effect control and ±100 the full control effect; potency means the concentration at half of the fitted maximal effect.

| Structure (SMILES) | viability change, negative = cytotoxic | Potency |
| --- | --- | --- |
| COC(=O)[C@H]1[C@H]2C[C@@H]3c4[nH]c5cc(OC)ccc5c4CCN3C[C@H]2C[C@@H](OC(=O)COc2ccc(OC)cc2)[C@@H]1OC | 3.64% [at 42.5 µM] | – |
| O=C(O)c1cccnc1Nc1cccc(C(F)(F)F)c1 | 10.9% [at 42.5 µM] | – |
| CC(C)C(=O)OCc1cccc(OC(=O)[C@@H]2N3C(=O)[C@@H](NC(=O)Cc4ccccc4)[C@H]3SC2(C)C)c1 | 5.48% [at 42.5 µM] | – |
| O=C(Oc1ccccc1)Oc1ccccc1 | -10.4% | – |
| COc1cccc2c1C(=O)c1c(O)c3c(c(O)c1C2=O)C[C@@](O)(C(C)=O)C[C@@H]3O[C@H]1C[C@H](N)[C@H](O)[C@H](C)O1 | 15.8% [at 42.5 µM] | – |
| CCCCCCCCCCCCCCCCCC[N+](C)(C)C | – | 54.6 µM (active) |
| CCC(C)(C)c1ccc(CC(C)CN2C[C@@H](C)O[C@@H](C)C2)cc1 (stereo not given in full) | 1.32% [at 42.5 µM] | – |
| O=C(c1ccc(O)cc1O)c1ccc(O)cc1O | – | inactive |
| CC(C)=CCC1=C(O)c2ccccc2C(=O)C1=O | 15.5% | – |
| CC(C)(c1cc(Br)c(OCCO)c(Br)c1)c1cc(Br)c(OCCO)c(Br)c1 | -15.3% | – |
| O=[N+]([O-])c1ccc(/C=N\O)o1 | 6.89% [at 42.5 µM] | – |
| CCC(=O)OC(C)c1ccccc1 (stereo not given) | -2.37% | – |
| CCOc1ccc(NC(=O)CC(C)=O)cc1 | 6.18% | – |
| COc1ccc(-c2cc(=O)c3c(O)cc(O[C@@H]4O[C@H](CO[C@@H]5O[C@@H](C)[C@H](O)[C@@H](O)[C@H]5O)[C@@H](O)[C@H](O)[C@H]4O)cc3o2)cc1O | -0.142% [at 42.5 µM] | – |
| CC(C)C[C@H](NC(=O)[C@H](Cc1ccccc1)NC(=O)c1cnccn1)B(O)O | 4.81% [at 42.5 µM] | – |
| CN(C)C(=O)NC1(c2ccccc2)CCN(CCC[C@]2(c3ccc(Cl)c(Cl)c3)CCCN(C(=O)c3ccccc3)C2)CC1 | -0.11% [at 18.9 µM] | – |
| C=CCCCC | 0.654% | – |
| C[C@]12CC[C@@H]3c4ccc(O)cc4CC[C@H]3[C@@H]1CC[C@@H]2O | – | inactive |
| O=Cc1ccccc1S(=O)(=O)O | 1.13% | – |
| O=C(C1CCCCC1)N1CC(=O)N2CCc3ccccc3C2C1 (stereo not given) | – | inactive |

| Structure (SMILES) | viability change, negative = cytotoxic | Potency |
| --- | --- | --- |
| O=CN1CCCCC1 | 5.02% | – |
| O=C1CCCCC1 | – | inactive |
| N=C(N)c1ccc(OCCCCCOc2ccc(C(=N)N)cc2)cc1 | – | inactive |
| Nc1ncnc2c1ncn2[C@@H]1O[C@H](COP(=O)(O)O)[C@@H](O)[C@H]1O | 10.5% [at 42.5 µM] | – |
| CCc1cccc2c3c([nH]c12)C(CC)(CC(=O)O)OCC3 (stereo not given) | – | inactive |
| N#C[C@@H]1CC(F)(F)CN1C(=O)CNC1CC2CCC(C1)N2c1ncccn1 (stereo not given in full) | 2.69% | – |
| CN(C)C(=O)C1(N2CCCCC2)CCN(CC[C@@]2(c3ccc(Cl)c(Cl)c3)CN(C(=O)c3ccccc3)CCO2)CC1 | – | 64.1 µM (active) |
| C=CCCCCCC | -2.18% | – |
| CC1CCCCN1CCCOC(=O)c1ccc(OC2CCCCC2)cc1 (stereo not given) | -12.6% [at 42.5 µM] | – |
| O=Cc1ccccc1C=O | – | inactive |
| C=Cc1ccc(C=C)cc1 | 10.2% | – |
| C=C(C)CCCC(C)CCO (stereo not given) | 0.132% | – |
| O=C(O)c1cc(O)c2c(c1)C(=O)c1cccc(O)c1C2=O | -4.6% | – |
| Cc1coc2ccccc2c1=O | -5.94% [at 42.5 µM] | – |
| CCCCCCCCC(=O)O | – | inactive |
| CCCCCCCCCCCCCCCS(=O)(=O)Oc1ccccc1 | 0.0892% [at 42.5 µM] | – |
| CC/C=C\CCCCCCCCCCOC(C)=O | 2.18% | – |
| CC(C)(C)C1(CCc2ccc(Cl)cc2)CO1 (stereo not given) | 6.04% | – |
| NCc1cccc(C2CCN(C(=O)c3ccc(C#Cc4ccccc4F)o3)CC2)c1 | – | 68.6 µM (active) |
| CCOC(=O)COc1cc(-n2ncc(C(F)(F)F)c(C)c2=O)c(F)cc1Cl | 0.109% | – |
